Experimental findings from PubChem BioAssay (EPA / NIEHS) are described below.

Several values for one entry are separate records, joined by “and”; a condition that tells them apart may be missing. Identical values can stand only once. Records with an inconclusive call do not appear. More than one record can exist for a structure, and the calls need not agree. Activity calls are given as the source filed them. How the source made its calls, unless noted: active means hit-call score of the fitted dose curve at least 0.9, where 1 is the maximum; inconclusive means response in the unintended direction; inactive means score below 0.9.

A short description of experiment [1]: TOX21_p53_BLA_p2_viability: Viability Assessment in the Tox21 HCT-116 p53 Agonism Beta-lactamase Assay, Phase 2 (AID 2283591).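 Further: compound exposure lasted 16 h at 37 °C; actives lower the ATP signal meaning cytotoxicity.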 In outline: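 Cytotoxicity readout: CellTiter-Glo ATP luminescence, 30 min at room temperature, after the beta-lactamase read. Cells were HCT116 exposed 16 h at 37C to compounds pin-transferred at 217-fold dilution from DMSO stocks.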

For experiment [2], the target named is Cellular tumor antigen p53 (Homo sapiens) (UniProt P04637). Briefly: TOX21_p53_BLA_p2_ratio: Tox21 HCT-116 p53 Agonism Beta-lactamase Assay, Ratio, Phase 2 (AID 2283592). In outline: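 In this cell-based reporter format, HCT116 cells were dosed with chemicals delivered from DMSO by 217-fold dilution and incubated 16 h at 37C. Emission at 460 and 530 nm after 2 h CCF4-AM loading provided the ratio, fitted upward versus DMSO.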
Sequence of Cellular tumor antigen p53 (Homo sapiens) (P04637 whole entry, looked up): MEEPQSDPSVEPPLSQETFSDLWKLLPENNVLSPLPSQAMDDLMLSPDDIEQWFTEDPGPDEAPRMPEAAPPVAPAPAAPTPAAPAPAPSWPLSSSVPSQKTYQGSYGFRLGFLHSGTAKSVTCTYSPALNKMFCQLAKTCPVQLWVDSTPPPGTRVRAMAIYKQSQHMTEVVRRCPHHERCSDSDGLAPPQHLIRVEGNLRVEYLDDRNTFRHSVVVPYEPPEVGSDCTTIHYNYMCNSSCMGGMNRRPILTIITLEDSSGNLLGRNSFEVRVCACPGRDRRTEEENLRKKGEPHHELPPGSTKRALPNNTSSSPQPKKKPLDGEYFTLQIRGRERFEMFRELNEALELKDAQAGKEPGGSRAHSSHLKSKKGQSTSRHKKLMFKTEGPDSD

A short description of experiment [3]: TOX21_p53_BLA_p3_viability: Viability Assessment in the Tox21 HCT-116 p53 Agonism Beta-lactamase Assay, Phase 3 (AID 2283593).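 Further: cells exposed to compound for 16 h before reading.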 In outline: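 Cellular ATP was quantified by CellTiter-Glo luminescence, read after 30 min at room temperature. Beforehand, HCT116 cells (4000/well) received compound 5 h post-seeding, 217-fold diluted from DMSO, then incubated 16 h at 37C.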

The target of experiment [4] is Cellular tumor antigen p53 (Homo sapiens) (UniProt P04637). Briefly: TOX21_p53_BLA_p3_ratio: Tox21 HCT-116 p53 Agonism Beta-lactamase Assay, Ratio, Phase 3 (AID 2283596). In outline: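 HCT116 p53-bla cells (4000/well) given compound in DMSO (217-fold dilution) after 5 h, incubated 16 h at 37C. CCF4-AM substrate 2 h at room temperature; 460/530 nm emission ratio, gain fitted against DMSO.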

Experiment [5] can be described thus: TOX21_p53_BLA_p4_viability: Viability Assessment in the Tox21 HCT-116 p53 Agonism Beta-lactamase Assay, Phase 4 (AID 2283597).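 Further: hits lower the luminescence signal meaning cytotoxicity.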 In outline:
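We seeded HCT116 p53 reporter cells at 4000/well and waited 5 h. We then added compounds in DMSO at a 217-fold dilution and incubated for 16 h. Viability was read as CellTiter-Glo luminescence after 30 min at RT.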

The target of experiment [6] is Cellular tumor antigen p53 (Homo sapiens) (UniProt P04637). The experiment in a line: TOX21_p53_BLA_p5_ratio: Tox21 HCT-116 p53 Agonism Beta-lactamase Assay, Ratio, Phase 5 (AID 2283599). A digest of the protocol:
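Beta-lactamase reporter ratio (blue 460 nm over green 530 nm, 405 nm excitation) after 2 h CCF4-AM loading, in HCT-116 cells exposed 16 h at 37 C to compounds pinned at 217-fold dilution. Increases relative to DMSO baseline scored.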

Experiment [7] is described as follows: TOX21_p53_BLA_p5_viability: Viability Assessment in the Tox21 HCT-116 p53 Agonism Beta-lactamase Assay, Phase 5 (AID 2283600). In outline:
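Compounds, pinned from DMSO at 217-fold dilution, were left on the cells for 16 h. The viability endpoint was ATP content measured by CellTiter-Glo luminescence, where falling signal reflects cytotoxicity.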

Experiment [8] concerns the target Cellular tumor antigen p53 (Homo sapiens) (UniProt P04637). The experiment in a line: TOX21_p53_BLA_p4_ratio: Tox21 HCT-116 p53 Agonism Beta-lactamase Assay, Ratio, Phase 4 (AID 2283601). A digest of the protocol:
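Signal is the blue/green (460nm/530nm) ratio of cleaved versus uncleaved CCF4-AM substrate, read after 2 h substrate loading. Cells were HCT116 carrying the p53-responsive beta-lactamase reporter, dosed 16 h at 37C, 5% CO2; CellTiter-Glo measured in parallel.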

Experiment [9] can be described thus: CCTE_Harrill_HTTr_Viability_MCF7: CCTE's 6-hour Cell Viability Assessment for the High-Throughput Transcriptomics (HTTr) Platform, in MCF-7 cells cultured in DMEM + 10% fetal bovine serum, Harrill Lab (AID 2284010; active means hit-call score of the fitted dose curve at least 0.9, where 1 is the maximum; inactive means score below 0.9). In outline:
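Cells were dosed with chemicals in an eight-point dilution series, imaged 6 hours later for propidium iodide uptake, and the endpoint was analyzed by bidirectional fitting against DMSO as negative control.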

A short description of experiment [10]: CCTE_Harrill_HTTr_Apoptosis_MCF7: CCTE's 6-hour Apoptosis Assessment for the High-Throughput Transcriptomics (HTTr) Platform, in MCF-7 cells cultured in DMEM + 10% fetal bovine serum, Harrill Lab (AID 2284011; active means hit-call score of the fitted dose curve at least 0.9, where 1 is the maximum; inactive means score below 0.9). A digest of the protocol:
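Read-out: CellEvent Caspase 3/7 Green signal by high content imaging, gain-of-signal indicating apoptosis. MCF-7 cells, DMEM + 10% FBS, eight-point dilution series, 6 h exposure. Curves fitted bidirectionally relative to DMSO negative control.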

For `Oc1cccc(-c2c3nc(c(-c4cccc(O)c4)c4ccc([nH]4)c(-c4cccc(O)c4)c4nc(c(-c5cccc(O)c5)c5ccc2[nH]5)CC4)C=C3)c1`, the concentration at half-maximal activity (AC50) in experiment [1] is 20.2 µM (active) and 17.5 µM (active); in experiment [2] it was 26.1 µM (active) and 33.8 µM (active); in [3], 35.7 µM (active); in experiment [4], 37.4 µM (active); in experiment [5] it was 17 µM (active) and 33.2 µM (active); in experiment [6] it was 37.1 µM (active) and 38.3 µM (active). Further, the AC50 in [7] was 42.9 µM (active); in [8], 24.5 µM (active) and 36.4 µM (active). Moreover, the result in experiment [3], in experiment [4] and in experiment [7] was inactive.

`CC(COc1ccccc1)N(CCCl)Cc1ccccc1` (stereo unspecified): the outcome in experiment [1], in experiment [2], in experiment [3], in experiment [4], in experiment [5] and in experiment [6] was inactive. The result in experiment [7], in experiment [8], in experiment [9] and in [10] was inactive. In addition, the concentration at half-maximal activity (AC50) in experiment [3] was 54.6 µM (active) and 79.1 µM (active); in experiment [4], 23.1 µM (active).

In the case of `CCC[C@@H]1C[C@@H](C(=O)N[C@@H]([C@H]2O[C@H](SC)[C@H](O)[C@@H](O)[C@H]2O)[C@@H](C)O)N(C)C1`, the result in experiment [1], in experiment [2], in [3] and in experiment [4] was inactive.

Consider `NC(=O)NNc1ccccc1`, for which the compound was classed as inactive in experiment [1], in experiment [2], in [3], in experiment [4], in [5] and in experiment [6]. Further, the result in experiment [7] and in [8] was inactive. Also, the half-maximal activity concentration (AC50) was 0.000125 µM (active) in [4] and 0.0608 nM (active) in experiment [8].

As for `OCc1cc(C(O)CNCCCCCCOCCCCc2ccccc2)ccc1O` (stereo unspecified), the compound was called inactive in experiment [1], in [2], in experiment [3], in experiment [4], in experiment [5] and in experiment [6]. In addition, the call in [7] and in experiment [8] was inactive. Further, the AC50 in experiment [5] is 28.2 µM (active).

Regarding `CC1=CC[C@H](CC=O)C1(C)C`, the result in experiment [1], in experiment [2], in [3], in experiment [4], in [5] and in experiment [6] was inactive.

On to `CC1(C)[C@@H](O)CC[C@]2(C)[C@H]3C(=O)C=C4[C@@H]5C[C@@](C)(C(=O)O)CC[C@]5(C)CC[C@@]4(C)[C@]3(C)CC[C@@H]12`, for which the outcome in experiment [1], in experiment [2], in experiment [3], in experiment [4], in experiment [5] and in experiment [6] was inactive. In addition, the compound was classed as inactive in experiment [7] and in experiment [8]. Moreover, the half-maximal activity concentration (AC50) in [3] is 61.4 µM (active) and 22.5 µM (active); in experiment [4] it was 46.4 µM (active); in experiment [6], 43.1 µM (active); in [7] it was 30.6 µM (active) and 33.5 µM (active).

Take `Cc1cccc2cccnc12`: the outcome in [1], in experiment [2], in [3], in experiment [4] and in experiment [5] was inactive.

Consider `C#C[C@]1(OC(C)=O)CC[C@H]2[C@@H]3CCC4=C[C@@H](OC(C)=O)CC[C@@H]4[C@H]3CC[C@@]21C`, for which the half-maximal activity concentration (AC50) in experiment [1] is 36.9 µM (active) and 34.4 µM (active); in [3], 37.3 µM (active); in [6], 43 µM (active); in [7], 36.7 µM (active). Moreover, the result in experiment [2], in experiment [3], in experiment [4], in experiment [5], in experiment [6] and in [7] was inactive. Moreover, the result in [8], in [9] and in [10] was inactive.

In the case of `CC(=O)Nc1ccc(C=NNC(N)=S)cc1`, the outcome in experiment [1], in [2], in experiment [3], in experiment [4], in experiment [5] and in experiment [6] was inactive.

As to `CCCCOCCOCCOCCCC`, the call in experiment [1], in [2], in experiment [3], in experiment [4], in experiment [5] and in experiment [6] was inactive. The compound was classed as inactive in [7].

With `CC(=O)O[C@H]1CC[C@@]2(C)C(=CC[C@H]3[C@@H]4CC[C@H](C(C)=O)[C@@]4(C)CC[C@@H]32)C1`, the call in [1], in experiment [2], in experiment [3], in experiment [4], in experiment [5] and in experiment [6] was inactive. In experiment [7], the result was inactive.

Regarding `C=CCn1c(=O)n(CC=C)c(=O)n(CC=C)c1=O`, the result in [1], in [2], in experiment [3], in experiment [4], in experiment [5] and in [6] was inactive. The call in experiment [7] was inactive.

With `Cc1ccsc1C(=CCCN1CCC[C@@H](C(=O)O)C1)c1sccc1C`, the result in [1], in [2], in [3], in [4], in [5] and in experiment [6] was inactive. Moreover, in experiment [7], the call was inactive.
